FBPA Giardia inh: qHTS Assay for Inhibitors of Fructose-1,6-bisphosphate Aldolase from Giardia Lamblia; A8B2U2; purified Giardia FBPA; Potency, µM (doses to about 59.6 µM), without a hit: top-dose activity, negative = inhibition, actives largely listed as inhibitors; 290,000 tested, 0.71% active; also: nearly all actives have a fitted effect of over 55% in size
Target sequence (A8B2U2 whole entry, looked up): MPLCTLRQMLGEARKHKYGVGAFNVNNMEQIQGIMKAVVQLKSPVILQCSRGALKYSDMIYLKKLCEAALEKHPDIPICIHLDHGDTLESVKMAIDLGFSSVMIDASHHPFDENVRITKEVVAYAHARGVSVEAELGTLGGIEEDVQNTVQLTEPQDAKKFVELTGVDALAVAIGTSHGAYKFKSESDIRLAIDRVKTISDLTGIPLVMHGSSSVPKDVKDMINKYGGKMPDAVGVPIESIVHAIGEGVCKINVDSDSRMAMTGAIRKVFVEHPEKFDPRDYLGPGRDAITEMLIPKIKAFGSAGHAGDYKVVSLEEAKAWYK
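40 nM FBPA preincubated 10 min at RT with compound (up to 57.5 uM final), then substrate plus GAPDH/TPI/NAD/arsenate coupling and diaphorase/resazurin added. Fluorescence read after 20 min at RT, 525/598 nm.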
Cruzain inh noDet: qHTS Assay for Promiscuous and Specific Inhibitors of Cruzain (without detergent). Cruzipain (Trypanosoma cruzi), P25779. purified cruzain, Z-FR-AMC fluorescence, no detergent. Potency, µM, for the others: max response, negative = inhibition, hits mostly inhibitors. 200,000 tested, 2.3% active. AID 1476, 2009;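 also: plate controls were enzyme without inhibitor for no effect and buffer without enzyme for full effect; nearly all actives have a fitted effect of over 40% in size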
Target sequence (P25779 123-467 limits assumed): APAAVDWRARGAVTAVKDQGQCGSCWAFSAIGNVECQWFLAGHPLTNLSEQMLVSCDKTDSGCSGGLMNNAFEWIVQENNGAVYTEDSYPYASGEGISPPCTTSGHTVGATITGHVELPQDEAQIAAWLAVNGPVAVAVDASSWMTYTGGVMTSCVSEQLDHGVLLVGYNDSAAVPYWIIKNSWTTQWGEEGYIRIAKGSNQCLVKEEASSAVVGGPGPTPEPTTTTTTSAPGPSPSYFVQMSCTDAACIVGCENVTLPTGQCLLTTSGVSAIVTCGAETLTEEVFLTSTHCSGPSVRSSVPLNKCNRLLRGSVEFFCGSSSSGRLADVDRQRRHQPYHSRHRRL
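Detergent-free condition (0.00005% Triton X-100) in acetate buffer pH 5.5 with DTT. 1.5 nM enzyme and compound were pre-mixed 15 min, then 2 uM Z-FR-AMC substrate added; reaction progress from fluorescence change between first and third reads (60 s).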
Cruzain Triton: qHTS Assay for Promiscuous and Specific Inhibitors of Cruzain (with detergent); 200,000 tested, 0.43% active; Potency, µM, for inactives: max response, negative = inhibition, usual class: inhibitors; purified cruzain, Z-FR-AMC fluorescence, 0.01% Triton; AID 1478, 2009; Cruzipain (Trypanosoma cruzi), P25779;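 also: plate controls were neutral wells for no effect and buffer without enzyme for full effect; nearly all actives have a fitted effect of over 40% in size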
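Cysteine protease activity tested under reducing, mildly acidic conditions (100 mM sodium acetate pH 5.5, 5 mM DTT) plus 0.01% Triton X-100. Cruzain 1.5 nM; substrate Z-FR-AMC 2 uM; 15 min compound preincubation at room temperature.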
* = called active by the depositor; ? = inconclusive; / = no result shown; [ ] = another dose, or the depositor's remark. Shown is part of a subset that was picked to be rich in hits. Calls follow the shape of the dose curve; as a rule, active = well fitted curve in the direction sought with a large enough effect; inconclusive = small, poorly fitted or top-dose-only effect, or another doubt; inactive = no such curve, though single readings can be large; an effect the other way counts as inactive or inconclusive. Unless noted, % is scaled to controls: 0 for no effect and ±100 for the full control effect; potency is read from the fitted curve at half-maximal effect.

SMILES | FBPA Giardia inh | Cruzain inh noDet | Cruzain Triton
COc1ccc(-c2csc(N(CCc3ccccc3)C(=O)COc3ccccc3)n2)cc1 | 1% | 13µM* | 3%
CCC[C@H](Sc1nc(N)nc2nc[nH]c12)C(=O)O | / | 7% | 0%
O=C(CSc1nnc2c(n1)[nH]c1ccccc12)Nc1ccc2c(c1)OCO2 | -6% | 25µM* | -6%
COC(=O)CN1C(=O)CSc2ccc(S(=O)(=O)Nc3cccc(Cl)c3C)cc21 | / | 0% | -7%
O=C(CSc1ncc2c(n1)-c1cc(Cl)ccc1N(Cc1ccccc1)S2(=O)=O)Nc1ccc(F)cc1F | / | -15% | 0%
Cc1ccc(NC(=S)N(C)N)cc1Cl | -25% | / | /
O=[N+]([O-])c1cccc2ccc(/C=C/c3ccc(C(F)(F)F)cc3)nc12 | -13% | -4% | -10%
O=S(=O)(NCC(c1cccs1)S(=O)(=O)c1ccccc1)c1ccccc1 (stereo not drawn) | / | 3% | -4%
CC1CCC(C(=O)NC(C(=O)OCC(=O)c2ccc(Br)cc2)C(C)C)CC1 (stereo not drawn) | / | -23% | 14µM*
COC(=O)c1ccc(C(=O)Nc2nnc(-c3cccnc3)o2)cc1 | -11% | / | /
O=C(Nc1ccc(NC(=S)NC(=O)c2cccs2)cc1)c1ccccc1 | -11% | 14% | -4%
COc1ccccc1NC(=O)CSc1ncc2c(n1)-c1cc(Cl)ccc1N(Cc1ccccc1)S2(=O)=O | / | 6.3µM* | -2%
CCn1c(=O)c2c(O)cc(=O)oc2c2ccccc21 | -8% | -6% | -4%
Cc1cccc(C)c1Nc1sc(C(=O)c2ccccc2)c(N)c1C(=O)Nc1ccc(F)cc1 | / | ? | -3%
CSc1nc(SCCO)c2sc3nc(-c4ccco4)c4c(c3c2n1)CC(C)(C)OC4 | -11% | ? | ?
COc1cc(/C=C2\C(=O)NC(=O)N(c3ccccc3)C2=O)cc(OC)c1O | 10µM* | 0% | 2%
N#Cc1c(/N=C/c2cc3ccccc3s2)sc2c1CCC2 | -10% | 13µM* | -5%
O=C(CCCCn1c(=S)[nH]c2ccsc2c1=O)NCc1ccco1 | ? | -4% | 7%
COc1ccc(-n2cccc2/C=C2/NC(=O)N(c3cccc(Cl)c3)C2=O)cc1 | 4% | 10µM* | -4%
CC1(C)N=C(N)N=C(N)N1c1cccc(C(=O)Nc2ccc(S(=O)(=O)F)cc2)c1 | / | 3% | -2%
CN(C)c1ccc(/C=N/NC(=O)c2ccc(CN3C(=O)c4cccc5cccc3c45)cc2)cc1 | -14% | 4µM* | -1%
CC1(C)C=C2C(=NN(c3ccccc3)C(N)=C2C#N)CO1 | 1.6µM* | / | /
O=C(N/N=C/c1ccc(OCc2ccccc2)cc1)c1ccncc1 | 0% | / | /
COc1cc(OC)c2c(c1C(CCN1CCCC(C)C1)c1ccc(N(C)C)cc1)OC(=O)CC2c1ccc(N(C)C)cc1 (stereo not drawn) | -5% | / | /
COc1ccc(CCCc2n[nH]c(=S)o2)cc1 | -13% | / | /
SMILES | FBPA Giardia inh | Cruzain inh noDet | Cruzain Triton
Cc1ccc(Cl)cc1NC(=O)Cn1nnc2sc3c(c2c1=O)CCC(C(C)(C)C)C3 (stereo not drawn) | / | 25µM* | -4%
CCOCCOCC | / | 4% | 7%
CC#CCN1c2ccccc2[C@]23C[C@@H](C(=O)OC)N(S(=O)(=O)c4ccc(OC)cc4)C2=NC(C(=O)OC)=C(C(=O)OC)[C@H]13 | 0%[12.9 µM] | / | /
Cc1ccccc1-c1nc(CN2CCC(C(=O)NCc3ccccc3Cl)CC2)c(C)o1 | / | -4% | 0%
C=C(C)C(=O)OCC1CO1 (stereo not drawn) | / | -3% | 6%
Cc1c(C)n(CCc2ccccc2)c2ncnc(NCCCO)c12 | 6% | / | /
Cc1ccc(CNC(=O)c2sc3nc(-c4ccc(F)cc4)ccc3c2N)cc1 | / | -27% | -3%
Cc1ccc(-c2nc3cc(C(C)C)ccc3o2)cc1NC(=O)c1cc([N+](=O)[O-])ccc1N1CCOCC1 | / | -5% | -1%
Cc1cc(C)cc(NCc2cc(=O)oc3cc(-c4ccccc4)c(O)cc23)c1 | -4% | ? | 1%
COc1cccc(N2C(=O)CSC23C(=O)N(CC(=O)Nc2cccc(Cl)c2)c2ccccc23)c1 (stereo not drawn) | / | ? | -8%
CC(C)(C)c1ccc(NC(=O)CSc2nnc3scc(-c4ccccc4)n23)cc1 | / | -17% | -8%
CCC(O)OC(O)CC (stereo not drawn) | / | -18% | -2%
CCCCCCc1cc2cc(S(=O)(=O)c3ccc(C)cc3)c(=O)oc2cc1O | 11% | -21% | -12%
Cc1cc(C)cc(-n2c(SCC(=O)NCc3ccc(F)cc3)nc3c([nH]c4ccccc43)c2=O)c1 | / | 5% | -1%
COc1ccc(C(=O)Nc2ccc(NC(=O)c3cccs3)cc2)cc1Cl | 3% | 7.9µM* | 3%
O=C(CSc1nnc(-c2ccc(F)cc2)c2ccccc12)NCC1CCCO1 (stereo not drawn) | 1% | / | /
Cc1cc(NC(=O)c2cccs2)n(-c2nc3ccccc3[nH]2)n1 | -25% | / | /
CCCn1nnc(NC(=O)Cc2ccccc2)n1 | 3% | 0% | 5%
C/C(=N/NC(=O)c1ccc(C)s1)c1cccc(NC(=O)COc2ccc(Cl)cc2Cl)c1 | 5% | 13µM* | -1%
CCCOc1ccc(/C=c2\sc3nc(-c4ccco4)nn3c2=O)cc1OCC | -17% | 8% | 0%
Cc1ccc(CN(Cc2ccco2)C(=O)c2ccccc2Cl)o1 | / | 10% | -3%
CCNc1cc(N2CCN(S(=O)(=O)c3ccc4c(c3)CCCC4)CC2)ccc1[N+](=O)[O-] | 3% | 5µM* | -2%
CN(C(=O)c1ccc2c(c1)N(Cc1cccc(Cl)c1)C(=O)c1ccccc1S2(=O)=O)C1CCCCC1 | / | 5% | -4%
O=C(NC(=S)Nc1cc([N+](=O)[O-])ccc1O)c1cccnc1 | -16% | / | /
NC(=O)CSc1nc2ccc([N+](=O)[O-])cc2[nH]1 | -10% | / | /
O=C1CN(C(=O)CSc2nnc(-c3ccccc3)n2Cc2ccc3c(c2)OCO3)c2ccccc2N1 | 4% | 13µM* | 28µM*

From PubChem
